# Most compounds without a hit are left out; they make up all but 0.69% or so of the library.
# PINK1 modulator = PINK1 expression modulation; PINK1 immunofluorescence, high-content cytometry, 24 h; Potency, µM (doses to about 76.6 µM), for inactives: at the highest dose activation (PINK1 increase), actives largely listed as activators; 410,000 compounds, 0.2% hits; AID 624263; active = well fitted activation curve with a large enough effect; inconclusive = small, poorly fitted or top-dose-only effect; cell line not stated here; also: % of control where 0% means no effect; nearly all actives have a fitted effect of over 65% in size
#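 Compound titrations (5 concentrations, 24 h) on a stable cell line; DMSO and CCCP controls. Endpoint: fixed-cell PINK1 immunofluorescence with mitochondrial, cell and nuclear markers, scanned by microplate cytometer.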
# Vif-APOBEC3G blk = blocks the Vif interaction with human APOBEC3G. Q9HC16. Potency, µM (top dose mostly 46.1 µM), without a hit: at the top dose activity, negative = active, most hits filed as inhibitors. 410,000 compounds, 0.076% hits. HeLa A3G-eYFP + Vif (tagged APOBEC3G with the HIV-1 protein that degrades it), YFP fluorescence, overnight; also: % is scaled to controls: 0 for no effect and ±100 for the full control effect; nearly all actives have a fitted effect of over 60% in size
# Target sequence (Q9HC16 whole entry, looked up): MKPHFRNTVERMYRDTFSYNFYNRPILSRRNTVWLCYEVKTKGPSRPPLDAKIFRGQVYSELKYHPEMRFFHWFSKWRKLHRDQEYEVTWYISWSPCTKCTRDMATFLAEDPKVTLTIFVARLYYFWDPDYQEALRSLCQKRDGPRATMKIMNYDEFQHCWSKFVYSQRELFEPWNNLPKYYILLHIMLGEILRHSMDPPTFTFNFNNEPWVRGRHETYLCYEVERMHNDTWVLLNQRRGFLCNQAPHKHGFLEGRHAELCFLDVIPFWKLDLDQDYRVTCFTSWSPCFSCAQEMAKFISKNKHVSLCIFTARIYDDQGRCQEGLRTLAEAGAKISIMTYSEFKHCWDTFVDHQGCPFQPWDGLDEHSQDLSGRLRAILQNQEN
#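 Read-out is eYFP fluorescence (Ex 488/Em 500-530) from Vif-expressing HeLa A3G-eYFP cells; more signal means A3G escaped Vif-mediated degradation. Cells plated overnight, compound pinned in, incubated overnight at 37 deg C.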
# Vif-APOBEC3F blk = inhibitors of Vif-A3F interaction; 390,000 compounds, 0.2% hits; Potency, µM (top dose mostly 46.1 µM), without a hit: at the top dose activity, negative = active; HeLa A3F-eYFP + Vif (tagged APOBEC3F with the HIV-1 protein that degrades it), YFP fluorescence increase; AID 602313; also: % of control where 0% means no effect; nearly all actives have a fitted effect of over 65% in size
#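 Fluorescence increase (Ex 488/Em 500-530) after overnight compound treatment at 37 deg C flags inhibition of Vif-driven A3F-eYFP loss in stable HeLa A3F-eYFP/Vif cells seeded overnight beforehand.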
# GRP78 ERSR act = inducers of ER stress response in human glioma cells; Potency, µM, for the others: at the highest dose activation, actives largely listed as activators; 420,000 compounds, 0.02% hits; U87-MG GRP78 promoter luciferase reporter, 16 h; also: series mostly up to about 76 µM; % of control where 0% means no effect; nearly all actives have a fitted effect of over 35% in size
#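 Stably transfected U87-MG human glioma cells carrying a GRP78-based luminescent sensor were seeded at 1000 cells/well, pin-dosed with compounds and incubated 16 h. Luciferase reagent was then added, and end-point luminescence was read after 10 min at room temperature.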
# FUS yeast rescue = FUS proteinopathy suppression in yeast | S. cerevisiae FUS-expressing, growth rescue, OD600, 24 h | Potency, µM (highest dose often 76.6 µM), usual class: activators | AID 1347120 | 390,000 compounds, 0.24% hits;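 also: plate controls were DMSO vehicle for no effect and reference control for full effect; nearly all actives have a fitted effect of over 55% in size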
#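 Compound concentration series was pinned onto galactose-induced FUS-expressing yeast seeded at OD 0.005. Plates sat 24hr at 30C; absorbance at 600 nm gave growth. DMSO served as background control.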
# Abeta yeast res = compounds reversing amyloid beta toxicity in yeast | yeast expressing A-beta42, growth rescue, OD600, 48 h; response scale: 0% DMSO, 100% iron-clioquinol control | Potency, µM (titrated, usually from 46.1 µM), hits mostly activators | 410,000 compounds, 0.063% hits; also: nearly all actives have a fitted effect of over 55% in size
#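 Growth rescue measured by 600 nm absorbance after 48 h yeast culture at 30 C with compound. Values normalized between DMSO and an equimolar ferric chloride plus clioquinol control.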
# Numbers without * were called inactive; i = inactive; ? = inconclusive; · = no result given; [ ] = another dose, or the depositor's remark. Unless noted, calls follow the shape of the dose curve; as a rule, active = well fitted curve in the direction sought with a large enough effect; inconclusive = small, poorly fitted or top-dose-only effect, or another doubt; inactive = no such curve, though single readings can be large; an effect the other way counts as inactive or inconclusive. Potency is read from the fitted curve at half-maximal effect.
SMILES,PINK1 modulator,Vif-APOBEC3G blk,Vif-APOBEC3F blk,GRP78 ERSR act,FUS yeast rescue,Abeta yeast res
COc1ccc(C(=O)NNC(=S)NC(=O)C(C)(C)C)cc1,-1%,1%,-13%,?,i,5.6µM*
COC(=O)c1cn([C@@H]2C[C@@H](C(=O)Nc3cccc(SC)c3)N(C3CCCC3)C2)nn1,1%,·,·,17%,·,·
Cc1csc(C(C)N(C)C(=O)c2cnn(-c3nccc(-c4cc(C)sc4C)n3)c2C)n1 (stereo not given),0%,·,·,0%,·,·
CC(C)C[C@H]1CNC(=S)N1C[C@H]1CCCN1C[C@H](CC(C)C)N1C[C@H](CC(C)C)N(CCc2ccccc2)C1=S,5%,-1%,·,-4%,i,?
COC(=O)C1=C(C)N(Cc2ccco2)C(=O)/C1=C\c1ccc([N+](=O)[O-])cc1,2%,?,3.2µM*,?,?,i
Cc1cc(NCc2ccccn2)n2nc(C)c(-c3ccccc3)c2n1,6%,3%,-1%,4%,i,i
Cc1cccc(CN2C(=O)[C@H]3Cc4c([nH]c5ccccc45)C(C)(C)N3C2=O)c1,10%,-8%,4%,-6%,?,?
N#Cc1cc(C(=O)c2ccccc2OCC(=O)Nc2ccccc2Cl)cn(C2CCCCC2)c1=O,0%,0%,-2%,-1%,i,i
Cc1oc(-c2ccccc2NC(=O)C2CCC2)nc1CNC(=O)c1ccc2ccccc2c1,1%,·,·,1%,·,·
O=C(COc1ccccc1C(=O)Nc1ccccc1)Nc1ccc2ccccc2c1,9%,·,·,·,·,·
O=S(=O)(c1ccccc1)n1ccc2ccccc21,-1%,-1%,-4%,-1%,i,i
Cc1cccc2cc(CN(CC3CCCO3)C(=O)c3cccc(F)c3)c(N(C)C)nc12 (stereo not given),0%,·,·,-3%,·,·
CN1CCC(N[C@@H](Cc2c[nH]c3ccccc23)C(=O)NCC(c2ccccc2)c2ccccc2)(C(=O)NC2CCCCC2)CC1,·,·,·,·,i,·
CC(C)Cc1cc(C(=O)NCC2Cc3cc(F)cc(-c4ccccn4)c3O2)no1 (stereo not given),0%,·,·,-4%,·,·
Cc1ccccc1C(=O)NC(C)c1nnc2n1CCN(Cc1ccnc3ccccc13)CC2 (stereo not given),1%,·,·,-2%,·,·
COc1ccc(Nc2nc3ccccc3nc2NS(=O)(=O)c2cccs2)cc1,-1%,-1%,5%,-1%,i,i
CCC(C)n1c(NC(=O)c2ccccc2)c(C#N)c2nc3ccccc3nc21 (stereo not given),?,?,32µM*,-4%,i,i
CO[C@H]1C=CO[C@@]2(C)Oc3c(C)c(O)c4c(O)c(c(C=NN5CCN(C)CC5)c(O)c4c3C2=O)NC(=O)C(C)=CC=C[C@H](C)[C@H](O)[C@@H](C)[C@@H](O)[C@@H](C)[C@H](OC(C)=O)[C@@H]1C,1%,4%,11%,-2%,18µM*,i
COc1ccc(-c2nc3ccccc3n2Cc2ccccc2)cc1,6%,-2%,-16%,3%,i,i
CCC1(C2CCN(C(=O)c3cc4ccccc4o3)CC2)NC(=O)N(CCc2scnc2C)C1=O (stereo not given),-1%,·,·,1%,·,·
O=C(COc1ccc(Cl)cc1)Nc1ncc([N+](=O)[O-])s1,16µM*,3%,5%,-10%,i,i
CCn1nc(-c2ccccc2)c2nc3ccccc3nc21,15%,13µM*,25µM*,-4%,i,i[9.22 µM]
CCCCCCCCN1C(=O)[C@H](CC(=O)N2CCN(C(=O)C3CC3)CC2)C[C@@]2(C(=O)OC)CC(C)(C)CC=C12,·,·,·,·,16µM*,i

# Compound activity: PubChem BioAssay, National Center for Advancing Translational Sciences (NCATS)
